# ssDAF-12 act: activates DAF-12 receptor from parasite S. stercoralis | HEK293 ssDAF-12/GRIP1 lit1-tk-luc reporter, luminescence; % of 3 µM dafachronic acid response | 370,000 tested, 1% active | activation, % at 6.8 µM | AID 652126;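 active = activation above the mean over all tested compounds plus 3 SD, cut at about 0.9% in these data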;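 also: 0% = DMSO-only wells and 100% = 3 µM delta7-dafachronic acid wells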
# hgDAF-12 ag: agonists of H. glycines DAF-12 nuclear receptor. activation, % at 6.8 µM. 370,000 tested, 1.8% active. HEK293 GAL4-hgDAF12 UAS-luciferase reporter, agonist luminescence; normalized to butyrate control;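 active = activation above a cutoff set at the mean of all screened compounds plus 3 SD, cut at about 10% in these data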;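 also: 0% = DMSO wells and 100% = sodium butyrate wells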
# hcDAF12 agonist: activates DAF-12 receptor from parasite H. contortus | HEK293 hcDAF-12 lit1-tk-luc reporter, luminescence; 0% DMSO, 100% Δ7-dafachronic acid | activation, % at 6.8 µM | 370,000 tested, 1.4% active;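 active = activation above the mean of all tested compounds plus 3 SD, cut at about 5.5% in these data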;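 also: 100% = response to 3 µM Δ7-dafachronic acid high control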
# DAX1 inh-1: inhibits human nuclear receptor DAX1 | P51843 | HEK293 Gal4-DAX1 luciferase reporter, luminescence | inhibition, % at 6.75 µM | 340,000 tested, 0.99% active | AID 504766;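 active = inhibition above the mean over all tested compounds plus 3 SD, cut at about 4.2% in these data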;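 also: 0% = DAX1-transfected cells with DMSO and 100% = empty-vector control cells with DMSO; inhibition shows as a rise in luminescence from relieved DAX1 repression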
# Target sequence (P51843 207-470 limits assumed): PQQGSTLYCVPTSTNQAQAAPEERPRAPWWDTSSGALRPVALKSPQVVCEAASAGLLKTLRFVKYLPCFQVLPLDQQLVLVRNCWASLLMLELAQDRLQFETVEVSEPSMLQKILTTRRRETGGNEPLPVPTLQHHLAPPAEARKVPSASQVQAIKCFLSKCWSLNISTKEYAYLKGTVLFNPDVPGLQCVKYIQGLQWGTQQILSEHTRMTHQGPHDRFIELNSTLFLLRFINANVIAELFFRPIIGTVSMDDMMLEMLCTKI
# DAX1 inh-2: blocks DAX1 repression of SF-1 activated StAR promoter; HEK293T StAR-luciferase reporter, SF-1/DAX-1 repression relief; AID 652010; inhibition, % at 6.8 µM; 370,000 tested, 1.1% active;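 active = inhibition above the mean over all tested compounds plus 3 SD, cut at about 3.6% in these data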;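 also: 0% = DAX-1 cells with DMSO and 100% = cells lacking DAX-1 with DMSO; higher inhibition means more luminescence from relief of DAX-1 repression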
# Starred values were filed as active, the others as inactive; . = not tested or not shown. This is a sample that favours compounds with a hit; in the whole collection about 4.1% have one here.
SMILES,ssDAF-12 act,hgDAF-12 ag,hcDAF12 agonist,DAX1 inh-1,DAX1 inh-2
CCN(CC(=O)NCc1ccc(F)cc1)C(=O)/C=C/c1ccco1,-1,0,0,1,1
CCOc1ccccc1NC(=O)CSc1nnc(CNC(=O)c2c(F)cccc2Cl)o1,0,3,0,0,0
COc1ccc([C@H]2C=C3CN(C(=O)OC(C)(C)C)S(=O)(=O)[C@H]3C[C@H]2OC(=O)c2ccc(C(F)(F)F)cc2)cc1,0,0,5.7*,2,1
CN(C(=O)C1CCN(c2cncnc2)CC1)C1CCCCC1,-1,1,-1,.,-1
Cc1ccc(Nc2cc(C)nc(N3CCOCC3)n2)cc1,0,4,5.7*,1,1
COc1ccc(-c2c(C)nc3c(-c4ccc(F)cc4)cnn3c2N)cc1,0,7,0,5.2*,0
Cc1ccc(OCc2nnc(SCC(=O)Nc3cccc4ccccc34)n2Cc2ccco2)cc1,-2,0,-3,.,-1
Cc1cc(C)c(C)c(OCC(=O)O/N=C(\N)c2ccccn2)c1,-1,1,-1,0,0
CCOc1ccc(N(C(=O)CNC(=O)c2ccco2)C(C(=O)NC2CCCC2)c2cccnc2)cc1 (configuration not stated),-1,4,1,5.9*,1
COc1ccc(Cl)cc1N1C(=O)C2CCCN2C1c1ccc(F)cc1 (configuration not stated),-1,4,1,4.5*,0
O=C(CCS(=O)(=O)c1ccccc1)Nc1nc2cc3c(cc2s1)OCO3,-1,-1,1,4.9*,0
CCOC(=O)N1CCN(C(=O)c2cc3c(s2)-c2c(C)cccc2OC3)CC1,-1,-2,-1,1,0
O=[N+]([O-])c1ccc(Nc2nc(N3CCOCC3)nc(N3CCOCC3)n2)cc1,1.1*,0,0,0,0
Cc1c(C(=O)NC(C)c2ccccn2)oc2c(Cl)cccc12 (configuration not stated),0,-1,5,-2,-1
CC1CCc2nn(CC(=O)N3CCCCCC3)cc2C1 (configuration not stated),-1,-1,-1,2,0
Cc1ccc(N=Nc2ccc3ccccc3c2O)cc1,-1,-2,5,4,0
COc1ccc2nc(Nc3nc(C)c(C(C)=O)s3)sc2c1,0,13*,1,2,1
C[C@]12CCC(=O)C[C@@H]1CC[C@@H]1[C@@H]2CC[C@]2(C)[C@@H](C(=O)COC(=O)CCC(=O)O)CC[C@@H]12,-1,3,-1,1,0
CCn1cc(Br)c(C(=O)Nc2ccc(F)c(Cl)c2)n1,1.7*,10,3,2,0
CC(=O)N1CCc2c1cccc2S(=O)(=O)NC(CC(C)C)C(=O)Nc1ccccc1C (configuration not stated),-1,2,-1,.,0
O=C(CC(c1ccc(F)cc1)c1ccco1)Nc1nccs1 (configuration not stated),2.1*,-1,-1,-1,-1
COc1ccc(C(=O)/C=C/c2cn(CC(O)CN3CCN(C)CC3)c3ccccc23)cc1OC (configuration not stated),-1,-2,-1,5.0*,-1
O=C(O)Cn1ccc2ccccc21,1,1,5.7*,0,0
Cc1cc2ccccn2c1C(=S)NC(=O)c1ccccc1,0,7,6,0,0
O=P(c1ccccc1)(c1ccccc1)C(O)c1ccccn1 (configuration not stated),1.2*,1,-1,.,0
SMILES,ssDAF-12 act,hgDAF-12 ag,hcDAF12 agonist,DAX1 inh-1,DAX1 inh-2
CCn1ccc(C(=O)Nc2ccccc2SC)n1,-1,11*,1,0,1
CCCNC(=O)C1(C)CCCN(Cc2cccc(C#N)c2)C1 (configuration not stated),-1,4,2,.,0
CCn1c(SCC(N)=O)nc2cc(S(=O)(=O)N3CCOCC3)ccc21,-1,-5,0,-2,1
Cn1cccc1/C=N/NC(=O)c1ccccn1,0,12*,2,1,3.7*
O=C(/C=C/c1ccccc1)Nc1ccc(Br)cn1,1,13*,1,2,-1
CCCCCCSc1ccc([C@@H]2[C@H]3C(=O)N(CC)C(=O)[C@H]3[C@]3(C(=O)OC)CCCN23)cc1,-2,1,1,0,0
CCCCN1C(=O)N(CCc2ccc(F)cc2)S(=O)(=O)c2cc(C(F)(F)F)ccc21,0,0,0,1,0
O=C(CSc1nccc(=O)[nH]1)c1cc2ccccc2o1,1.3*,11*,3,2,1
CC(C)c1cc(C(=O)NCCc2ccccc2)no1,1,6,5,7.4*,3
O=C(NCc1ccc(F)cc1)c1cnc2sccn2c1=O,-1,2,-1,-1,-1
COCC(=O)Nc1ccc2c(c1)[C@H]1C[C@@H](CC(=O)NCC3CC3)O[C@H](CO)[C@H]1O2,0,-1,-2,.,0
Cc1csc(=NC(=O)c2ccccc2)n1C,1,10,3,1,2
OC[C@@H]1CN(Cc2ccco2)C[C@H](n2cnc3c(NCc4ccc(F)cc4)ncnc32)O1,-2,-1,0,.,1
CN(C)CC(c1ccc(O)cc1)C1(O)CCCCC1 (configuration not stated),-1,4,2,.,-1
COc1ccc(NS(=O)(=O)NC(=O)c2c[nH]c3ccccc23)cc1,-1,2,5.8*,0,0
O=C(O)c1ccc(-c2nc(-c3ccc(Cl)cc3Cl)cs2)cc1,0,9,0,2,1
CC1CCCC(C)N1C(=O)COC(=O)c1ccc(F)c(S(=O)(=O)N2CCOCC2)c1 (configuration not stated),-1,1,0,0,-1
Cc1cccc(C(=O)NNC2=C(C(=O)C(F)(F)F)CCC2)c1O,0,12*,3,1,1
Cc1ccc(-c2nc3ncccc3n2O)cc1,-1,2,0,2,0
CN(C)C(=O)C12CCC(C)(C(=O)C1Br)C2(C)C (configuration not stated),1.0*,0,0,-1,-1
C/C(=N\N1C(=O)c2ccccc2NC1c1ccccc1)c1ccccc1O (configuration not stated),-1,9,3,2,3.8*
COc1ccc(C2CC(C)(c3ccc(OC)cc3)Nc3ccccc3N2)cc1 (configuration not stated),-1,12*,5.7*,1,2
Nc1nc(N)nc(COc2ccccc2)n1,0,11*,2,4.7*,1
COc1ccc(C(C)c2cc3c(cc2OCC(=O)O)OCO3)cc1 (configuration not stated),-1,-2,0,.,0
CN(Cc1ccccc1Cl)C(=O)CCNC(=O)c1ccco1,-1,0,-1,10*,2
Cc1cccc(C(=O)Nc2ccc3c(c2)ncn3C)c1,0,11*,3,0,3
O=C(Nc1ccccc1)c1nc[nH]c1C(=O)NCCNC(=O)c1[nH]cnc1C(=O)Nc1ccccc1,-1,-1,1,-1,-2
